The record followed here is PubChem BioAssay (NCI).

The structures appear in SMILES notation. Compounds without any hit were thinned out: in the full panel of roughly 83,000, 20% have a hit.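 Testing used 96-well plates and a 48-hour single-concentration exposure. Example: -40 means 40% of the starting cells died.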 Unmarked numbers belong to inactive results. Activity calls are given as the source filed them. Rule for the calls: active = growth percent below 10; inactive = the rest.

Holding throughout (assay): NCI-60 one-dose screen, 48 h (100 = growth as untreated, 0 = no growth, -100 = all killed)
One assay deals with A549/ATCC NSCLC. To be noted: 10 µM unless noted.
The next assay deals with COLO 205 colon. To be noted: 10 µM.
For another assay, the system named is MALME-3M melanoma. To be noted: 10 µM unless noted.
Another assay has as its system RXF 393 renal. To be noted: 10 µM unless noted.
A further assay has as its system UACC-257 melanoma. To be noted: 10 µM unless noted.
For a further assay, the system named is HT29 colon. To be noted: 10 µM unless noted.
The subject of the next assay is U251 CNS. To be noted: 10 µM unless noted.
Another assay deals with SK-MEL-2 melanoma. To be noted: 10 µM unless noted.
The subject of the next assay is SN12C renal. To be noted: 10 µM unless noted.
In the next assay the test system is UO-31 renal. To be noted: 10 µM unless noted.
The next assay concerns A498 renal. To be noted: 10 µM unless noted.
The test system of a further assay is HL-60(TB) leukemia. To be noted: 10 µM unless noted.
The next assay concerns OVCAR-8 ovarian. To be noted: 10 µM unless noted.
For a further assay, the system named is OVCAR-4 ovarian. To be noted: 10 µM unless noted.
The subject of another assay is SK-OV-3 ovarian. To be noted: 10 µM unless noted.
The subject of a further assay is HS 578T breast. To be noted: 10 µM unless noted.
Another assay deals with T-47D breast. To be noted: 10 µM unless noted.
The test system of another assay is MDA-MB-435 melanoma. To be noted: 10 µM unless noted.
The test system of another assay is CAKI-1 renal. To be noted: 10 µM unless noted.
Another assay deals with BT-549 breast. To be noted: 10 µM.

Turning to `C#CC1(O)CCC2(C)C(CCC3C4CCC(=O)C4(C)CCC32)C1` (centres undefined), the growth was 92% in the assay on A549/ATCC NSCLC; 106% in the assay with COLO 205 colon; 103% in the assay on MALME-3M melanoma; 110% with RXF 393 renal; 93.9% in the assay on UACC-257 melanoma; 86.9% with HT29 colon. Also, the growth in the assay with U251 CNS was 93.9%; with SK-MEL-2 melanoma, 92%; with SN12C renal it was 101%; in the assay with UO-31 renal, 86.8%; in the assay on A498 renal, 98.2%; with HL-60(TB) leukemia, 93.5%. For the same compound, the growth was 97.6% in the assay on OVCAR-8 ovarian; 95.8% in the assay on OVCAR-4 ovarian; 97.6% with SK-OV-3 ovarian; 94.3% in the assay on HS 578T breast; 96.1% with T-47D breast; 101% with MDA-MB-435 melanoma.

Regarding `C[CH2][Pb]([CH2]C)([CH2]C)[O]C(=O)c1ccc(N)cc1`, the growth with COLO 205 colon was 92.5%; with MALME-3M melanoma, 40.3%; in the assay on RXF 393 renal it was 34.2%; in the assay on HT29 colon, 79.8%; in the assay on U251 CNS it was 77.4%; in the assay on SK-MEL-2 melanoma, 39.3%. Also, the growth in the assay on SN12C renal is 77.2%; in the assay with UO-31 renal, 52.1%; in the assay on CAKI-1 renal, 65.5%; with A498 renal, 60.3%; in the assay on HL-60(TB) leukemia it was 56.1%; in the assay on OVCAR-8 ovarian, 82.1%. The growth in the assay with OVCAR-4 ovarian is 57%; in the assay on SK-OV-3 ovarian, 76.4%; in the assay with T-47D breast, 47.6%; in the assay with BT-549 breast, 56.9%.

Turning to `Nc1c(Br)cc([N+](=O)[O-])cc1[N+](=O)[O-]`, the growth with A549/ATCC NSCLC was 92.3%; in the assay on COLO 205 colon, 116%; in the assay with RXF 393 renal, 106%; with UACC-257 melanoma it was 100%; in the assay on HT29 colon it was 103%; with U251 CNS, 101%. For the same compound, the growth in the assay with SK-MEL-2 melanoma was 138%; with SN12C renal, 104%; in the assay on CAKI-1 renal it was 92.8%; in the assay with A498 renal, 92.8%; in the assay on HL-60(TB) leukemia, 67.8%; with OVCAR-8 ovarian it was 98%. In addition, the growth in the assay on OVCAR-4 ovarian was 107%; with SK-OV-3 ovarian, 107%; in the assay with HS 578T breast, 106%; in the assay with T-47D breast, 107%; in the assay on BT-549 breast it was 110%; in the assay with MDA-MB-435 melanoma it was 112%.

For `NC(=O)C(Br)CBr` (centres undefined), the growth is 4.34% (active) in the assay on A549/ATCC NSCLC; -83.4% (active) with COLO 205 colon; -83.5% (active) in the assay on UACC-257 melanoma; -21.8% (active) with HT29 colon; 26.9% with U251 CNS; -85.3% (active) in the assay with SK-MEL-2 melanoma. The growth was 22% in the assay on SN12C renal; -51.8% (active) in the assay with UO-31 renal; 103% with A498 renal; -23.2% (active) in the assay on HL-60(TB) leukemia; -24.1% (active) in the assay on OVCAR-8 ovarian; -100% (active) in the assay on OVCAR-4 ovarian. In addition, the growth in the assay on SK-OV-3 ovarian was 80%; in the assay with HS 578T breast, 51.1%; in the assay on T-47D breast it was 1.22% (active); with MDA-MB-435 melanoma, -73.3% (active).

Regarding `O=S(=O)(F)c1ncnc2nc[nH]c12`, the growth in the assay with A549/ATCC NSCLC is 98.5%; with COLO 205 colon it was 115%; in the assay on MALME-3M melanoma, 100%; in the assay with RXF 393 renal it was 101%; in the assay on UACC-257 melanoma, 105%; in the assay with HT29 colon, 101%. Also, the growth was 98.5% with U251 CNS; 85.8% with SK-MEL-2 melanoma; 66.9% with UO-31 renal; 81.4% with CAKI-1 renal; 97.2% in the assay with A498 renal; 97.2% in the assay on HL-60(TB) leukemia. Moreover, the growth was 100% in the assay with OVCAR-8 ovarian; 102% in the assay on OVCAR-4 ovarian; 94.7% in the assay on SK-OV-3 ovarian; 77.1% with HS 578T breast; 91.3% in the assay with T-47D breast; 100% in the assay on BT-549 breast. For the same compound, the growth in the assay with MDA-MB-435 melanoma was 100%.

As for `O=C(O)c1nn(Cc2ccc(Cl)cc2)c2ccccc12`, the growth in the assay on A549/ATCC NSCLC is 102%; in the assay with COLO 205 colon, 111%; with MALME-3M melanoma, 113%; in the assay with RXF 393 renal, 123%; with UACC-257 melanoma it was 93.1%; with HT29 colon, 118%. Moreover, the growth is 100% in the assay on U251 CNS; 114% with SK-MEL-2 melanoma; 93.7% in the assay with SN12C renal; 95.7% in the assay with UO-31 renal; 106% in the assay with CAKI-1 renal; 96.5% with A498 renal. For the same compound, the growth in the assay on HL-60(TB) leukemia is 103%; in the assay on OVCAR-8 ovarian, 92.7%; in the assay on OVCAR-4 ovarian it was 100%; with SK-OV-3 ovarian, 113%; in the assay with HS 578T breast, 105%; in the assay with T-47D breast it was 104%. Besides, the growth in the assay on BT-549 breast was 122%; with MDA-MB-435 melanoma, 116%.

For `NCCc1cc(O)c(O)cc1O`, the growth is 100% in the assay on A549/ATCC NSCLC; 106% in the assay with COLO 205 colon; 113% in the assay with RXF 393 renal; 102% with UACC-257 melanoma; 98.8% in the assay with HT29 colon; 95.4% with U251 CNS. Besides, the growth was 101% with SK-MEL-2 melanoma; 89.1% in the assay on SN12C renal; 100% in the assay on CAKI-1 renal; 122% in the assay on A498 renal; 103% in the assay on HL-60(TB) leukemia; 97.8% in the assay with OVCAR-8 ovarian. Moreover, the growth with OVCAR-4 ovarian was 99.5%; in the assay with SK-OV-3 ovarian, 99%; in the assay on HS 578T breast, 120%; with T-47D breast, 100%; with BT-549 breast, 90.9%; in the assay on MDA-MB-435 melanoma, 108%.

Regarding `CC1(CF)NC(=O)NC1=O` (centres undefined), the growth in the assay with A549/ATCC NSCLC was 113%; in the assay on COLO 205 colon, 114%; in the assay with RXF 393 renal, 121%; in the assay on UACC-257 melanoma, 97.2%; with U251 CNS it was 115%; in the assay on SK-MEL-2 melanoma it was 121%. The growth in the assay with SN12C renal is 94.3%; with CAKI-1 renal, 122%; in the assay on A498 renal it was 105%; in the assay with OVCAR-8 ovarian it was 102%; in the assay with SK-OV-3 ovarian, 109%; in the assay with HS 578T breast, 108%. The growth in the assay on BT-549 breast is 104%; with MDA-MB-435 melanoma, 107%.

`COc1cc(C2CC(=O)Nc3nc(N)[se]c32)cc(OC)c1OC` (centres undefined): the growth with A549/ATCC NSCLC is 45.7%; with COLO 205 colon, 107%; in the assay on MALME-3M melanoma it was 105%; with RXF 393 renal, 116%; with UACC-257 melanoma, 99.6%; with HT29 colon, 89.5%. For the same compound, the growth with U251 CNS was 29.8%; in the assay on SK-MEL-2 melanoma it was 89.2%; in the assay on SN12C renal, 64.6%; in the assay on UO-31 renal, 99.9%; in the assay on CAKI-1 renal, 113%; in the assay on A498 renal it was 82.8%. Also, the growth with HL-60(TB) leukemia was 89.1%; in the assay on OVCAR-8 ovarian, 58.8%; with OVCAR-4 ovarian, 105%; in the assay on SK-OV-3 ovarian, 101%; with HS 578T breast, 81.9%; with T-47D breast it was 74.5%. Further, the growth in the assay with BT-549 breast was 130%; with MDA-MB-435 melanoma, 105%.
